TROY NFkB inh – TROY signaling inhibition | inhibition, % at 10 µM | actives 0.98% (n = 360,000) | Q293 LMP1-TROYcd NF-kB luciferase reporter, 4 h | AID 1347056;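 active = compounds whose plate-normalised and pattern-corrected inhibition of the luciferase reporter signal at the single screening dose is 50% or more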
TWEAK-Fn14 inh – TWEAK-Fn14 signaling inhibition | TWEAK-stimulated Fn14 reporter cells, luciferase luminescence, 8 h | inhibition, % at 10 µM | actives 2% (n = 360,000); in the data active = inhibition above about 50%
Peg3 prom inh – inhibitors of Peg3 promoter; HeLa PEG-Prom luciferase reporter, luminescence, overnight; actives 1.7% (n = 360,000); inhibition, % at 20 µM;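 active = inhibition of at least 50% at 20 µM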
KKLEB cytotox – CF airway cell cytotoxicity counter-screen; activity change (cytotoxicity), % at 5 µM; KKLEB CF airway cells viability, ATPlite luminescence, overnight; hits give low values; cells stimulated with P. aeruginosa culture filtrate; AID 602141; actives 0.36% (n = 360,000);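 active = corrected activity change at or below -50% at 5 µM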
HIF-2a inh – blocks HIF-2a reporter activity. inhibition, % at 18.8 µM. actives 0.72% (n = 360,000). AID 624352. 786-0 RCC cells HIF-2a reporter, luciferase luminescence, overnight;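 active = inhibition of the luminescence signal of 40% or more relative to plate controls, in a single-dose primary screen at 18.75 µM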
CF NFkB block – blocks PAF-induced NF-kB reporter in cystic fibrosis cells; actives 0.86% (n = 360,000); inhibition, % at 5 µM; KKLEB NF-kB-GFP reporter, GFP fluorescence overnight;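 active = at least 50% inhibition at 5 µM, scaled per plate between neutral and stimulator controls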;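 also: PAF is a Pseudomonas aeruginosa culture filtrate used as stimulus; plate controls were PAF-stimulated DMSO wells for no effect and unstimulated DMSO wells for full effect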
CF NFkB conf – confirmation of cystic fibrosis induced NF-kB inhibitors; inhibition, % at 5 µM; actives 64% (n = 1,300); KKLEB CF airway cells, PAF-induced NF-kB-GFP fluorescence, overnight; AID 602472; shares compounds with CF NFkB block; in the data active = inhibition above about 40%;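 also: stimulus PAF is a Pseudomonas aeruginosa filtrate and not platelet activating factor; plate controls were DMSO wells with stimulus for no effect and unstimulated DMSO wells for full effect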
* hit, by the source's call. Rows were chosen to be rich in hits. Some 3.9% of all compounds tested hit in one or more screens of this group.

How did CCC1(O)CC2CN(CCc3c([nH]c4ccccc34)C(C(=O)OC)(c3cc4c(cc3OC)N(C=O)C3C(O)(C(=O)OC)C(OC(C)=O)C5(CC)C=CCN6CCC43C65)C2)C1 (stereo unspecified) do in these assays?
TROY NFkB inh: 16; TWEAK-Fn14 inh: 15; Peg3 prom inh: -22; KKLEB cytotox: -8; HIF-2a inh: 32; CF NFkB block: 58*; CF NFkB conf: 92*

What do the screens show for `C=CCn1c(Oc2ccccc2F)nc2c1c(=O)n(C)c(=O)n2C`?
TROY NFkB inh: 23; TWEAK-Fn14 inh: 18; Peg3 prom inh: 10; KKLEB cytotox: -16; HIF-2a inh: 22; CF NFkB block: 57*; CF NFkB conf: 64*

How did CCN(CC(=O)NCc1cccs1)C(=O)c1ccc(N(C)S(=O)(=O)c2ccc(C)cc2)cc1 do in these assays?
TROY NFkB inh: -4; TWEAK-Fn14 inh: 6; Peg3 prom inh: 25; KKLEB cytotox: 7; HIF-2a inh: 12; CF NFkB block: -21

How did COc1cccc(N2CC(C(=O)N3CCC4(CC3)CC(=O)c3ccccc3O4)CC2=O)c1 (stereo unspecified) do in these assays?
TROY NFkB inh: 2; TWEAK-Fn14 inh: 5; Peg3 prom inh: 5; KKLEB cytotox: 12; HIF-2a inh: -3; CF NFkB block: -12

What do the screens show for `CCN1CCN(c2ccc(S(=O)(=O)N3CCCCC3)cc2NC(=O)Cc2c(F)cccc2Cl)CC1`?
TROY NFkB inh: -19; TWEAK-Fn14 inh: 7; Peg3 prom inh: 9; KKLEB cytotox: 9; HIF-2a inh: 14; CF NFkB block: 10

Results for COc1ccc(NC(=O)c2ccc(CNc3c(N4CCCC4)c(=O)c3=O)cc2)cc1Cl ?
TROY NFkB inh: -20; TWEAK-Fn14 inh: 17; Peg3 prom inh: -21; KKLEB cytotox: -1; HIF-2a inh: 11; CF NFkB block: -24

How did CCOC(=O)c1ccc(NC(=O)c2c(N)n(Cc3ccccc3)c(=O)[nH]c2=O)cc1 do in these assays?
TROY NFkB inh: 4; TWEAK-Fn14 inh: -25; Peg3 prom inh: 10; KKLEB cytotox: -48; HIF-2a inh: 3; CF NFkB block: 58*; CF NFkB conf: 33

Results for CCOC(=O)c1ccc2c(c1)nc(SC/C(O)=C(\C#N)c1nc3ccccc3[nH]1)n2CC ?
TROY NFkB inh: 5; TWEAK-Fn14 inh: -5; Peg3 prom inh: 6; KKLEB cytotox: -38; HIF-2a inh: -29; CF NFkB block: 66*; CF NFkB conf: 59*

What do the screens show for `O=C(NNC(=S)Nc1cccc(C(F)(F)F)c1)c1cccc(Cl)c1`?
TROY NFkB inh: 36; TWEAK-Fn14 inh: 62*; Peg3 prom inh: -11; KKLEB cytotox: -26; HIF-2a inh: -56; CF NFkB block: 51*; CF NFkB conf: 77*

Results for C/C(=N\Nc1ccc2nncn2n1)c1ccco1 ?
TROY NFkB inh: -8; TWEAK-Fn14 inh: 12; Peg3 prom inh: -11; KKLEB cytotox: 4; HIF-2a inh: 5; CF NFkB block: 0

What do the screens show for `Cn1cnnc1SCC(=O)Nc1ncc(C(F)(F)F)cc1Cl`?
TROY NFkB inh: 5; TWEAK-Fn14 inh: 10; Peg3 prom inh: 17; KKLEB cytotox: -12; HIF-2a inh: 6; CF NFkB block: 14

Results for C[C@@H]1CN([C@H](C)CO)C(=O)c2cc(NC(=O)Nc3ccc(C(F)(F)F)cc3)ccc2O[C@H]1CN(C)S(=O)(=O)c1ccc(Cl)cc1 ?
TROY NFkB inh: 18; TWEAK-Fn14 inh: 53*; Peg3 prom inh: 23; KKLEB cytotox: -6; HIF-2a inh: 0; CF NFkB block: 64*; CF NFkB conf: 70*

What do the screens show for `COc1ccc(C2CC(O)(c3ccccc3)Oc3cc(OC)c(OC)c(OC)c32)cc1` (stereo unspecified)?
TROY NFkB inh: -3; TWEAK-Fn14 inh: 5; Peg3 prom inh: 18; KKLEB cytotox: -11; HIF-2a inh: -12; CF NFkB block: 8

What do the screens show for `COc1ccc2c(=O)cc(-c3ccncc3)oc2c1OC`?
TROY NFkB inh: 27; TWEAK-Fn14 inh: 42; Peg3 prom inh: 89*; KKLEB cytotox: 2; HIF-2a inh: 27; CF NFkB block: 59*; CF NFkB conf: 77*

What do the screens show for `CCOC(=O)C1CCN(C(=O)CCc2c(C)nc3c(-c4ccc(F)cc4)c(C)nn3c2C)CC1`?
TROY NFkB inh: 8; TWEAK-Fn14 inh: 7; Peg3 prom inh: 26; KKLEB cytotox: -18; HIF-2a inh: 28; CF NFkB block: 20

How did Cc1nn(-c2ccccn2)c2c1-c1nc(N)ncc1CC2 do in these assays?
TROY NFkB inh: -47; TWEAK-Fn14 inh: 12; Peg3 prom inh: -235; KKLEB cytotox: -12; HIF-2a inh: -163; CF NFkB block: 58*; CF NFkB conf: 54*

How did Cc1ccc(Cc2c(-c3ccc(F)cc3)nc3c(C)cc(Br)cn23)cc1 do in these assays?
TROY NFkB inh: 5; TWEAK-Fn14 inh: 25; Peg3 prom inh: 55*; KKLEB cytotox: -30; HIF-2a inh: -39; CF NFkB block: 59*; CF NFkB conf: 16

What do the screens show for `COc1cc(C)ccc1S(=O)(=O)NC(=O)C1(C)CCN1C(=O)c1ccc(C(F)(F)F)nc1C` (stereo unspecified)?
TROY NFkB inh: -5; TWEAK-Fn14 inh: 16; Peg3 prom inh: 4; KKLEB cytotox: -3; HIF-2a inh: 5; CF NFkB block: 8

Results for CC(=O)c1c(C)n(-c2ccccc2)c2ccc(O)cc12 ?
TROY NFkB inh: 28; TWEAK-Fn14 inh: 46; Peg3 prom inh: 10; KKLEB cytotox: -16; HIF-2a inh: 16; CF NFkB block: 59*; CF NFkB conf: 72*

What do the screens show for `COc1ccc(NC(=O)c2nnn(Cc3ccc(SC)cc3)c2N)c(OC)c1`?
TROY NFkB inh: -16; TWEAK-Fn14 inh: -38; Peg3 prom inh: 5; KKLEB cytotox: -2; HIF-2a inh: -17; CF NFkB block: 9

How did CCOC(=O)c1sc(NC(=O)c2cccc(S(=O)(=O)N3CCc4ccccc43)c2)c(C#N)c1C do in these assays?
TROY NFkB inh: 53*; TWEAK-Fn14 inh: 48; Peg3 prom inh: 40; KKLEB cytotox: -32; HIF-2a inh: -16; CF NFkB block: 61*; CF NFkB conf: 66*

What do the screens show for `C=C1CCC[C@]2(C)C[C@H]3OC(=O)C(CN4CCCCC4CO)[C@H]3CC12` (stereo partly specified)?
TROY NFkB inh: 25; TWEAK-Fn14 inh: 51*; Peg3 prom inh: 62*; KKLEB cytotox: -9; HIF-2a inh: -2; CF NFkB block: 75*; CF NFkB conf: 15

Results for O=C(CCN1C(=O)S/C(=C\c2ccccc2)C1=O)N1CCOCC1 ?
TROY NFkB inh: -15; TWEAK-Fn14 inh: -14; Peg3 prom inh: -56; KKLEB cytotox: 3; HIF-2a inh: -47; CF NFkB block: -15

Compound activity deposited in PubChem BioAssay by Sanford-Burnham Center for Chemical Genomics.
